Test results taken from PubChem BioAssay AID1117362 (Southern Research Institute, 2015).
The campaign covered roughly 3,600 compounds. About 100 (2.8%) were called active. Not all results are given here. A number with no mark means an inactive call.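 The calls were made as follows: active = inhibition above 30% at one or more concentrations, seen consistently on every test date; inconclusive = results that disagree between repeat test dates; inactive = the rest.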

Assay: biotin-GST/anti-GST TR-FRET signal inhibitors, dose response, artefact control for Vif-APOBEC3G degradation inhibitor project, biochemical (AID 1117362);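 also: biotinylated GST protein used in place of GST-Vif 1-94 and biotin-A3G peptide; detects fluorescence quenchers or blockers of GST binding to anti-GST antibody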
Conditions: TR-FRET counter screen; series mostly up to 100 µM; inhibition: at the top concentration

Compound	inhibition [%]	IC50
COCCNc1nnc(SC(C)C(=O)Nc2ccc(-c3nc4ccc(C)cc4s3)cc2)s1 (stereo unspecified)	-10.4	–
CCOC(=O)Cc1cc(=O)n2[nH]c(C)cc2n1	-1.93	–
COCCNC(=O)c1ccc(CS(=O)(=O)c2c(Cl)cccc2Cl)o1	4.28	–
O=C(NCc1ccccn1)c1coc(=O)c(Br)c1	-1.46	–
CCNc1ccc(Br)cc(C(=O)/C=C/c2ccc3c(c2)OCO3)c1=O	-2.1	–
COC(=O)\C(C(C)=O)=C(/C=C/C=C/C=C/N(C)C)N(C)C	-3.51	–
CCOc1ccc(-c2nnn(CC(=O)c3ccc4c(c3)OCCO4)n2)cc1OCC	-2.88	–
Cc1cccc(C)c1NC(=O)CSc1nnc(-c2ccco2)c(-c2ccco2)n1	4.93	–
CC(C)n1c(=NC(=O)c2ccco2)c(C#N)cc2c(=O)n3ccccc3cc21	7.91	–
CCN1CCN(C2=NC(=O)/C(=C/c3ccc(C)o3)S2)CC1	8.23	–
CCOc1cc(CNc2ccc(O)cc2)ccc1OCc1ccc(Cl)cc1Cl	-7.67	–
C=CCN=c1scc(-c2ccco2)n1/N=C/c1ccc(O)c(O)c1O	7.15	–
C=CCOC(=O)C1=C(C)NC(SCC(=O)Nc2ccccc2)=C(C#N)C1c1ccco1 (stereo unspecified)	-0.21	–
Cc1cc(NC(=O)CCNS(=O)(=O)c2cc(Br)cnc2N)ccc1Br	5.53	–
O=C(O)C1Nc2c(C(=O)N3CCOCC3)cccc2C2C=CCC12 (stereo unspecified)	0.78	–
C=CCn1c(O)c(C(CC)=NCCN2CCOCC2)c(=O)[nH]c1=O	1.31	–
CC1(C)CCCN(C(=O)c2coc(=O)c(Br)c2)C1	1.09	–
O=C(O)C1Nc2c(Cl)cc(Cl)c(Cl)c2C2C=CCC12 (stereo unspecified)	2.36	–
C[c-]1[c-](C)[c-](C)[c-](C)[c-]1C.[Fe].c1cc2nccc(N3CCCC3)[c-]2c1 (stereo unspecified)	–	28 µM (active)
C/C(=N\Nc1ccc(Cl)c(C(=O)O)c1)c1ccc[nH]1	-6.35	–
Cc1cc(C(=O)COC(=O)c2cc(O)c3ccccc3c2O)c(C)n1CC1CCCO1 (stereo unspecified)	6.11	–
N#C/C(=C\c1ccc([N+](=O)[O-])o1)C(=O)Nc1ccc(F)cc1	-4.89	–
O=C(N/N=C/c1cn(Cc2cccc(F)c2)c2ccccc12)c1cc(O)cc(O)c1	6.55	–
CCOc1ccc2[nH]c(=O)c(CN(Cc3ccco3)C(=O)c3ccc(Br)cc3)cc2c1	-4.7	–
FC(F)(F)c1cc(-c2ccco2)nc(NCc2cccnc2)n1	-1.65	–
O=[N+]([O-])c1c(NCCCO)cc(SCc2ccco2)c2nonc12	27.4	–
